MCF10A rereplic – inducers of DNA re-replication in MCF 10A breast cells; 2.9% of 350,000 active; AID 624296; MCF 10A DNA re-replication, Hoechst nuclear intensity, 48 h; Potency, µM (doses to about 46.1 µM), actives largely listed as activators; note: nearly all actives have a fitted effect of over 50% in size
ELG1 DNA repair – inhibitors of ELG1-dependent DNA repair in HEK293T cells | HEK293T ELG1-luciferase reporter, luminescence, 16 h; DNA damage induced by 5-fluorouridine | Potency, µM (highest dose often 46.1 µM), most hits filed as inhibitors | 2.3% of 330,000 active; note: nearly all actives have a fitted effect of over 55% in size
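HEK293T cells expressing luciferase-tagged ELG1 (2,000/well) received 5-Fluorouridine plus compound or DMSO for 16 hr at 37 °C. Luciferase was read by ONE-Glo luminescence after 30 min at room temperature.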
RORg inh – inhibitors of mouse ROR gamma transcriptional activity. Potency, µM (titrated, usually from 53.6 µM), actives largely listed as inhibitors. P51450. Drosophila S2 Gal4-RORgamma UAS-luciferase reporter, 20 h. 5.4% of 310,000 active; note: nearly all actives have a fitted effect of over 60% in size
Target sequence (P51450 whole entry, looked up, the tested form may be a part): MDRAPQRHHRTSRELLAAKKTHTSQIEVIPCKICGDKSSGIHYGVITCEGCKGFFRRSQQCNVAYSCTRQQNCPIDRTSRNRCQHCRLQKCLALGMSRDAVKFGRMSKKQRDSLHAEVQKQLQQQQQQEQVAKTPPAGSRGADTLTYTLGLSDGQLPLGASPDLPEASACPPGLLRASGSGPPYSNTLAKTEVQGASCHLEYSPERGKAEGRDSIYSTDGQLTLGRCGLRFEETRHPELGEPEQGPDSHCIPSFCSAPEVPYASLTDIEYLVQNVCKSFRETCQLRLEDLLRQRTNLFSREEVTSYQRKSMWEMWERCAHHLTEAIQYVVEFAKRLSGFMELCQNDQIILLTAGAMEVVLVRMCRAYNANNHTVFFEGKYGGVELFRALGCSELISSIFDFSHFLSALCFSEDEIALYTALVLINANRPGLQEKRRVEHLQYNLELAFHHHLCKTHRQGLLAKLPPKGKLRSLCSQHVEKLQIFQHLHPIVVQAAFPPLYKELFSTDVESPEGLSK
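In this cell-based reporter format, copper sulfate (700 uM final) drives Gal4–ROR gamma fusion expression from a metallothionein promoter in Drosophila Schneider cells; compounds preincubated 1 hr, reporter read after 20 hr at ambient temperature.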
SW480 rerep – DNA re-replication induction in SW480 cells | SW480 DNA re-replication, Hoechst DNA content imaging, 48 h | Potency, µM (series often up to 46.1 µM), most hits filed as activators | 1.8% of 340,000 active | AID 624297; note: nearly all actives have a fitted effect of over 55% in size
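Cells (250 per well) received 23 nL compound or DMSO by pin tool and were kept 48 hr at 37 C, 5% CO2. Nuclei were then stained with Hoechst for 40 min and scanned for DNA content.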
VP16 counter – Gal4-VP16 reporter inhibition counter-screen; AID 2546; Drosophila S2 Gal4-VP16 UAS-luciferase, luminescence, 20 h; 3.5% of 310,000 active; Potency, µM (doses to about 53.6 µM), hits mostly inhibitors;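 note: Gal4-VP16 expression switched on by copper sulfate through the metallothionein promoter; nearly all actives have a fitted effect of over 50% in size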
Of the large screens only hits and unclear results are named; the others gave an inactive call. Only some compounds are listed: those with a hit (about 10% of all), similar ones and a draw of the others. Calls come from the whole dose curve; as a rule, active = well fitted curve in the direction sought with a large enough effect; inconclusive = small, poorly fitted or top-dose-only effect, or another doubt; inactive = no such curve, though single readings can be large; an effect the other way counts as inactive or inconclusive.

Cc1cc(C)c2c(N)c(C(=O)Nc3ccc(F)cc3)sc2n1	MCF10A rereplic 21µM, ELG1 DNA repair inconclusive, RORg inh inconclusive
Clc1ccccc1N/N=C/c1ccc2c(c1)OCO2	MCF10A rereplic inconclusive, ELG1 DNA repair inconclusive
CN(CC(=O)NCCc1ccc(F)cc1)Cc1cccc(Cl)c1	none
O=C(NC1CCN(Cc2ccccc2)CC1)c1ccccc1	none
COc1cccc(N2CCN(c3ncnc4c3[nH]c3ccccc34)CC2C)c1 (configuration not stated)	ELG1 DNA repair 4.6µM, RORg inh inconclusive, VP16 counter 14µM (no result: MCF10A rereplic, SW480 rerep)
COc1cc(/C=N/NC(=O)c2cccc([N+](=O)[O-])c2)ccc1OCc1ccc(C)cc1	ELG1 DNA repair inconclusive, RORg inh 2.5µM
CC1CCN(c2ccccc2NC(=O)c2ccc([N+](=O)[O-])o2)CC1	none
COc1ccccc1NC(=O)CN1CCN(C2c3ccccc3-c3ccccc32)CC1	MCF10A rereplic 5.8µM, ELG1 DNA repair 3.7µM, RORg inh inconclusive, SW480 rerep inconclusive, VP16 counter inconclusive
O=C1c2ccccc2-c2onc3ccc(NCCCn4ccnc4)c1c23	ELG1 DNA repair inconclusive, RORg inh 13µM
NC(=S)N/N=C/c1ccc(-c2cc(Cl)ccc2Cl)o1	ELG1 DNA repair inconclusive, RORg inh 1.26µM, VP16 counter 2.82µM
Oc1c(-c2cc(-c3ccco3)[nH]n2)ccc2ccccc12	ELG1 DNA repair inconclusive, RORg inh 6.3µM, VP16 counter 14µM
Cc1ccccc1NC(=O)C(=O)NCc1ccccn1	ELG1 DNA repair inconclusive
O=C(NC(=S)N1CCN(C(c2ccccc2)c2ccccc2)CC1)c1ccc(S(=O)(=O)N2CCOCC2)cc1	ELG1 DNA repair inconclusive, RORg inh 0.32µM, VP16 counter 0.028µM
CCOc1ccccc1NC(=O)c1nnn(-c2ccc3c(c2)OCCO3)c1N	ELG1 DNA repair inconclusive, RORg inh inconclusive, SW480 rerep inconclusive
CCn1c2c(c3cc(Br)ccc31)CCC/C2=N\O	MCF10A rereplic 13µM (no result: ELG1 DNA repair)
Cc1cccc(NC(=S)NCc2ccncc2)c1C	none
COc1ccc(C2=NN(C(=O)CSc3nc4ccccc4s3)C(c3ccc(OC)cc3)C2)cc1 (configuration not stated)	RORg inh inconclusive, VP16 counter 7.1µM
CCOc1ccccc1N1CCN(Cc2cccc(OC)c2O)CC1	none
Cc1[nH]nc(-c2ccc(O)cc2O)c1Oc1ccccc1	ELG1 DNA repair inconclusive, RORg inh inconclusive, VP16 counter inconclusive
COc1cccc(C(=O)NC(=S)Nc2ccc(N(C)C)cc2)c1	ELG1 DNA repair inconclusive, RORg inh 3.55µM, VP16 counter inconclusive
COc1ccc(COc2cc(-c3cccc(OC)c3)nc3ccc(NC(=O)c4ccc(OC)cc4)cc23)cc1	MCF10A rereplic 2.3µM, ELG1 DNA repair 4.1µM, RORg inh inconclusive, SW480 rerep 4.1µM
CCOc1ccc(N2C(=O)Nc3ccccc3C2(O)C(=O)N2CCN(c3ccccn3)CC2)cc1 (configuration not stated)	none
CNc1ncncc1-c1ccccc1CN(C)C	none (no result: MCF10A rereplic, ELG1 DNA repair, SW480 rerep)
CCCNC(=S)N1CCC(NC(=O)c2cccc(C)c2)CC1	none
O=C(OCc1ccccn1)c1ccc(COc2ccc3ccccc3c2)o1	ELG1 DNA repair inconclusive
CCc1nc(C)cn1S(=O)(=O)c1ccc([N+](=O)[O-])cc1	none
S=C(NCc1ccco1)Nc1ccc(Oc2ccc(Cl)cc2)cc1	MCF10A rereplic 7.3µM, ELG1 DNA repair inconclusive, RORg inh 2.8µM, VP16 counter 11µM
CC(Cc1ccccc1)NC(=O)c1cc([N+](=O)[O-])ccc1Cl (configuration not stated)	none
COC(=O)c1cc(NS(=O)(=O)c2cccs2)cc(NS(=O)(=O)c2cccs2)c1	none (no result: RORg inh, VP16 counter)
O=C(CN1CCN(S(=O)(=O)c2ccc(Br)cc2)CC1)N/N=C/c1ccccc1C(=O)O	none
CC(/C=N/n1c(-c2cccnc2)n[nH]c1=S)=C\c1ccccc1	ELG1 DNA repair inconclusive, RORg inh inconclusive, VP16 counter inconclusive
S=C(NCc1ccco1)Nc1ccccc1	RORg inh 8.9µM, VP16 counter inconclusive
Cc1ccc(Oc2c(C(N)=O)cc([N+](=O)[O-])cc2[N+](=O)[O-])cc1	MCF10A rereplic inconclusive, ELG1 DNA repair inconclusive, RORg inh 2.8µM, SW480 rerep inconclusive, VP16 counter 2.5µM

High-throughput results deposited in PubChem BioAssay by National Center for Advancing Translational Sciences (NCATS).
